# Records with an inconclusive call do not appear. The source made the active and inactive calls. The calls were made as follows, unless noted: active = hit-call score of the fitted dose curve at least 0.9, where 1 is the maximum; inactive = score below 0.9.
# How the values were obtained:
# [1] = ATG_NFI_CIS: Attagene CIS-FACTORIAL HepG2 Assay for human Nuclear Factor I (NFI) (AID 2282989); details: HepG2 cis-regulatory reporter, NFI response element transcription; actives raise or lower the signal
# Summary of the method: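 Multiplexed cis-reporter system in human HepG2 cells reports native TF activity as reporter mRNA induction 24 h post-dose. Fragments labelled with 6-FAM, HpaI-digested and resolved by capillary electrophoresis; activity fitted both directions versus DMSO.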
# [2] = biological target: Myc proto-oncogene protein (Homo sapiens) (UniProt P01106); assay: ATG_Myc_CIS: Attagene CIS-FACTORIAL HepG2 Assay for human Myelocytomatosis (Myc) Proto-Oncogene Transcription Factor (AID 2282990); details: HepG2, Attagene cis-reporter transcription factor activity; actives raise or lower the signal
# Summary of the method: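 HepG2 cells transiently transfected with multiple cis-promoter-driven reporter transcription units, so endogenous TF activity is read. After 24 h compound exposure, reporter mRNA was quantified by RT-PCR, 6-FAM labelling, HpaI digestion and capillary electrophoresis; bidirectional fit versus DMSO.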
# [3] = ATG_NRF2_ARE_CIS: Attagene CIS-FACTORIAL HepG2 Assay for human Nuclear Factor Erythroid 2 Related Factor 2 (NFR2) response to Antioxidant Response Elements (ARE) (AID 2282992); details: HepG2 Attagene ARE/NRF2 reporter, transcription factor activity; actives raise or lower the signal
# Summary of the method: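 Using transiently transfected HepG2 cells exposed for 24 h, reporter mRNA levels were determined by RT-PCR with fluorescent primer extension and capillary electrophoresis, analysed for gain or loss of signal against DMSO.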
# [4] = ATG_Oct_MLP_CIS: Attagene CIS-FACTORIAL HepG2 Assay for human Octamer-Binding Transcription Factor (Oct) (AID 2282993); details: HepG2 Attagene cis-factorial Oct reporter, mRNA; actives raise or lower the signal
# Summary of the method: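 After 24 h compound exposure, transfected HepG2 cells were lysed for total RNA; reporter-specific cDNA was PCR-amplified, fluorescently labelled and sized by capillary electrophoresis. Bidirectional curve fitting used DMSO as baseline.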
# [5] = biological target: Cellular tumor antigen p53 (Homo sapiens) (UniProt P04637); assay: ATG_p53_CIS: Attagene CIS-FACTORIAL HepG2 Assay for human p53 Transcription Factor (AID 2282994); details: HepG2 p53 cis-element reporter, Attagene mRNA; actives raise or lower the signal
# Summary of the method: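 In HepG2 cells, reporter transcription units under cis-regulatory promoters were transiently introduced. Following 24 h treatment, RNA was processed to labelled, digested cDNA fragments read by capillary electrophoresis; fitting was bidirectional versus DMSO.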
# [6] = biological target: human Peroxisome Proliferator-activated Receptor alpha (PPARa), PPARA (gene 5465) (UniProt Q07869); assay: ATG_PPARa_TRANS: Attagene TRANS-FACTORIAL HepG2 Assay for human Peroxisome Proliferator-activated Receptor alpha (PPARa) (AID 2283001; active = hit-call score of the fitted dose curve at least 0.9, where 1 is the maximum;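 as to AC50: potency for gain of reporter signal over DMSO so agonist or activator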)
# Summary of the method: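 Exposure: 24 h, transiently transfected HepG2 cells. Endpoint: GAL4-UAS reporter mRNA, RT-PCR with capillary electrophoresis fluorescence. Baseline: DMSO; increases fitted.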
# [7] = biological target: human Peroxisome Proliferator-activated Receptor delta (PPARd), PPARD (gene 5467) (UniProt Q03181); assay: ATG_PPARd_TRANS: Attagene TRANS-FACTORIAL HepG2 Assay for human Peroxisome Proliferator-activated Receptor delta (PPARd) (AID 2283002; active = hit-call score of the fitted dose curve at least 0.9, where 1 is the maximum)
# Summary of the method: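 HepG2 cells transiently transfected with multiplexed GAL4-UAS reporter units and exogenous chimeric NR-Gal4 proteins; 24 h compound exposure. Reporter mRNA measured by RT-PCR, 6-FAM labelling, HpaI digestion and capillary electrophoresis; gain of signal versus DMSO.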
# [8] = biological target: Peroxisome proliferator-activated receptor gamma (Homo sapiens) (UniProt P37231); assay: ATG_PPARg_TRANS: Attagene TRANS-FACTORIAL HepG2 Assay for human Peroxisome Proliferator-activated Receptor-gamma (PPARg) (AID 2283007; active = hit-call score of the fitted dose curve at least 0.9, where 1 is the maximum)
# Summary of the method: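 Endpoint reflects upward reporter mRNA change versus DMSO controls. Setup: transiently transfected HepG2, GAL4-UAS reporters driven by chimeric NR-Gal4, 24 h incubation, RT-PCR with capillary electrophoresis read-out.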
# [9] = biological target: Nuclear receptor subfamily 1 group I member 2 (Homo sapiens) (UniProt O75469); assay: ATG_PXR_TRANS: Attagene TRANS-FACTORIAL HepG2 Assay for human Pregnane X Receptor (PXR) (AID 2283008; active = hit-call score of the fitted dose curve at least 0.9, where 1 is the maximum)
# Summary of the method: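 Multiplexed TRANS reporter panel in HepG2; this component tracks PXR-Gal4-driven reporter mRNA after 24 h dosing, measured by RT-PCR with capillary electrophoresis fluorescence, fitted against DMSO.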
# [10] = biological target: human Retinoic Acid Receptor gamma (RARg), RARG (gene 5916) (UniProt P13631); assay: ATG_RARg_TRANS: Attagene TRANS-FACTORIAL HepG2 Assay for human Retinoic Acid Receptor gamma (RARg) (AID 2283009; active = hit-call score of the fitted dose curve at least 0.9, where 1 is the maximum)
# Summary of the method: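 Gain-of-signal relative to DMSO is reported from fluorescent capillary electrophoresis of RT-PCR reporter products. These came from HepG2 cells expressing transfected RARg-GAL4 chimeras with UAS reporters, harvested 24 h after dosing.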
# [11] = BSK_3C_TissueFactor: BioMAP Diversity Plus: 3C Assay for Tissue Factor Biomarker Activity (AID 2282997); details: BioMAP 3C HUVEC, tissue factor biomarker readout; actives raise or lower the signal
# Summary of the method: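 In this endothelial system, HUVEC are treated for 24 h and Tissue Factor is assessed by ELISA, normalised to DMSO.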
# [12] = BSK_3C_VCAM1: BioMAP Diversity Plus: 3C Assay for Vascular cell adhesion molecule 1 (VCAM1) Biomarker Activity (AID 2282999); details: BioMAP 3C HUVEC, VCAM1 ELISA, cytokine-stimulated; actives raise or lower the signal
# Summary of the method: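 Vascular primary endothelium (human umbilical vein) was exposed to chemicals and assayed 24 h later. VCAM-1 levels came from ELISA, with DMSO serving as baseline for bidirectional fitting.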
# [13] = BSK_4H_Eotaxin3: BioMAP Diversity Plus: 4H Assay for Eotaxin 3 Biomarker Activity (AID 2283000); details: primary human endothelial cells (HUVEC); actives raise or lower the signal;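 as to outcome: CCL26 protein level quantified by ELISA in parallel with SRB cytotoxicity check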
# Summary of the method: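 ELISA quantitation of CCL26 (Eotaxin-3) protein from chemically dosed human vascular endothelial cells at 24 h; increases and decreases both scored relative to DMSO-treated baseline.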
# [14] = read-out: Intercellular Adhesion Molecule 1 (ICAM1), ICAM1 (gene 3383); assay: BSK_3C_ICAM1: BioMAP Diversity Plus: 3C Assay for Intercellular Adhesion Molecule 1 (ICAM1) Biomarker Activity (AID 2283003); details: primary human endothelial cells (HUVEC); actives raise or lower the signal
# Summary of the method: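 Using DMSO as baseline, bidirectional curve fitting was applied to ICAM-1 ELISA signals from HUVEC in the 3C system, measured 24 h after compound addition.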
# [15] = BSK_3C_Proliferation: Cell Proliferation Assessment in the BioMAP Diversity Plus: 3C Assay (AID 2283006); details: primary human endothelial cells (HUVEC);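 as to AC50: potency may reflect either rise or fall in cell number versus DMSO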
# Summary of the method: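 Measured here: sulforhodamine B (0.1%) staining of TCA-fixed sub-confluent umbilical vein endothelial cultures 48 h post-dosing, absorbance 560 nm. DMSO served as negative control and baseline; both signal gain and loss were modelled.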
# [16] = ATG_NF_kB_CIS: Attagene CIS-FACTORIAL HepG2 Assay for human Nuclear Factor Kappa B (NF-kB) (AID 2282991); details: HepG2 Attagene cis-factorial NF-kB reporter mRNA; actives raise or lower the signal
# Summary of the method: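 Endpoint from a 52-component multiplexed HepG2 reporter panel: cis-regulated transcription units transiently transfected, 24 h dosing, reporter mRNA quantified by RT-PCR and capillary electrophoresis, scored as increase or decrease against DMSO.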
# [17] = biological target: human Retinoic Acid Receptor beta (RARb), RARB (gene 5915) (UniProt P10826); assay: ATG_RARb_TRANS: Attagene TRANS-FACTORIAL HepG2 Assay for human Retinoic Acid Receptor beta (AID 2283004; active = hit-call score of the fitted dose curve at least 0.9, where 1 is the maximum)
# Summary of the method: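 Fluorescent capillary-electrophoresis detection of GAL4-UAS reporter mRNA defines the endpoint, with induction over DMSO-treated wells scored as activity. Transiently transfected human hepatoma HepG2 cells expressing exogenous NR–Gal4 proteins are exposed to test chemicals for 24 h.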
# [18] = biological target: Retinoic acid receptor alpha (Homo sapiens) (UniProt P10276); assay: ATG_RARa_TRANS: Attagene TRANS-FACTORIAL HepG2 Assay for human Retinoic Acid Receptor alpha (RARa) (AID 2283005; active = hit-call score of the fitted dose curve at least 0.9, where 1 is the maximum)
# Summary of the method: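 HepG2 cells transiently transfected with multiple reporter units expressing chimeric RARα-GAL4 fusion, with GAL4-UAS-driven reporters. After 24 h compound exposure, reporter mRNA induction quantified by RT-PCR and capillary electrophoresis with fluorescent labeling; gain-of-signal fitted relative to DMSO control.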
# [19] = biological target: human RAR-related Orphan Receptor beta (RORb), RORB (gene 6096) (UniProt Q92753); assay: ATG_RORb_TRANS: Attagene TRANS-FACTORIAL HepG2 Assay for human RAR-related Orphan Receptor beta (RORb) (AID 2283010; active = hit-call score of the fitted dose curve at least 0.9, where 1 is the maximum)
# Summary of the method: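 Multiplexed transcription-factor reporter assay: HepG2 cells transiently carrying NR-Gal4/GAL4-UAS constructs, 24 h treatment, mRNA quantified by RT-PCR plus capillary electrophoresis fluorescence; activity scored as induction over DMSO.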
# Chain of Cellular tumor antigen p53 (Homo sapiens) (P04637 whole entry, looked up, the tested form may be a part): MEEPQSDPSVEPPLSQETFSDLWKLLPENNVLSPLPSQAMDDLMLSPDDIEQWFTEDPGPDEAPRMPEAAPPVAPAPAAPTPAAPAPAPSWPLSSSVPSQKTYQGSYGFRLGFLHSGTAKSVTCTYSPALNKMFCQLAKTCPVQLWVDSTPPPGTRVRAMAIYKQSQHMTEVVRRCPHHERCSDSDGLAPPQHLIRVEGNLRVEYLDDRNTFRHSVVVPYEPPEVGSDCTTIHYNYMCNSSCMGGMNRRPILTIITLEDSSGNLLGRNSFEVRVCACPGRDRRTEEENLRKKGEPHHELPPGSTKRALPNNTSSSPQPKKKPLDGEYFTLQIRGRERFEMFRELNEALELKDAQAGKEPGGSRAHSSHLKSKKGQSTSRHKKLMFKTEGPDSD
# Chain of human Retinoic Acid Receptor gamma (RARg), RARG (gene 5916) (P13631 whole entry, looked up, the tested form may be a part): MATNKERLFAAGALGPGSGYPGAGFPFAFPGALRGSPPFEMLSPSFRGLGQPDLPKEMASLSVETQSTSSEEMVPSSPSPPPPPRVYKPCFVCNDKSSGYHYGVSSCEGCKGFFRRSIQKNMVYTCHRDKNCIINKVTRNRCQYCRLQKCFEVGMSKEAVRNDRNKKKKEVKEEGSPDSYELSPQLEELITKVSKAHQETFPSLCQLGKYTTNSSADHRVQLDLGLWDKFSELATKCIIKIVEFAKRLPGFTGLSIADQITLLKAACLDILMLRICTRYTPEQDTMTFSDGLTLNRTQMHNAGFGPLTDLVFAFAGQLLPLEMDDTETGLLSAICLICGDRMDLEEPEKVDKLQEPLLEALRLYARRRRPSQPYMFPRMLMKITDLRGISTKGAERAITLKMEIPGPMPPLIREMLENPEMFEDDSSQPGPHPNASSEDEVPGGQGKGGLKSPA
# Chain of human Peroxisome Proliferator-activated Receptor alpha (PPARa), PPARA (gene 5465) (Q07869 whole entry, looked up, the tested form may be a part): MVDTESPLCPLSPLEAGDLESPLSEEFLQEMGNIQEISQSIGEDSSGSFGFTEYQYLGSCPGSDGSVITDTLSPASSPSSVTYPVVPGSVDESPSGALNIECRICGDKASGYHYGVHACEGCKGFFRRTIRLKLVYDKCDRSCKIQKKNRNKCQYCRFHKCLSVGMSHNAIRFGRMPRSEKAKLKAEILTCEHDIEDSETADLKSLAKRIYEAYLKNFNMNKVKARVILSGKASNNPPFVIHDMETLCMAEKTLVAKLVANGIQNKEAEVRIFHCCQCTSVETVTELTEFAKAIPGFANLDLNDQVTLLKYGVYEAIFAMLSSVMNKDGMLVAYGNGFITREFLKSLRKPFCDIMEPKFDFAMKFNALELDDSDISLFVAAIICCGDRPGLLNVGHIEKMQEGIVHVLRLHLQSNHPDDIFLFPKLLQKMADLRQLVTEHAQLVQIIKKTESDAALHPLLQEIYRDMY
# Chain of human Retinoic Acid Receptor beta (RARb), RARB (gene 5915) (P10826 whole entry, looked up, the tested form may be a part): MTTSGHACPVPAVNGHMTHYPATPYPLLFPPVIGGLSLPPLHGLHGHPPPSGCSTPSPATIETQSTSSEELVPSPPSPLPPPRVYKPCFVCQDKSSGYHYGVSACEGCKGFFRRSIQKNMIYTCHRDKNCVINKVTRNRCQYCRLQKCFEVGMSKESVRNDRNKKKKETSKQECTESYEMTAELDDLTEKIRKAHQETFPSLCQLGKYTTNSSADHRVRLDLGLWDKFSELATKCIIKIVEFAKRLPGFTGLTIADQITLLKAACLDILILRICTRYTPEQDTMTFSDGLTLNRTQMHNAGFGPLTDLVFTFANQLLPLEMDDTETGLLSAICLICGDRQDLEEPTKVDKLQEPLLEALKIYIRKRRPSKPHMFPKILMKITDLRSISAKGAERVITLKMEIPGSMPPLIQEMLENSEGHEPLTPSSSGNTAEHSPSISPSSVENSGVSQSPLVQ
# Chain of Peroxisome proliferator-activated receptor gamma (Homo sapiens) (P37231 whole entry, looked up, the tested form may be a part): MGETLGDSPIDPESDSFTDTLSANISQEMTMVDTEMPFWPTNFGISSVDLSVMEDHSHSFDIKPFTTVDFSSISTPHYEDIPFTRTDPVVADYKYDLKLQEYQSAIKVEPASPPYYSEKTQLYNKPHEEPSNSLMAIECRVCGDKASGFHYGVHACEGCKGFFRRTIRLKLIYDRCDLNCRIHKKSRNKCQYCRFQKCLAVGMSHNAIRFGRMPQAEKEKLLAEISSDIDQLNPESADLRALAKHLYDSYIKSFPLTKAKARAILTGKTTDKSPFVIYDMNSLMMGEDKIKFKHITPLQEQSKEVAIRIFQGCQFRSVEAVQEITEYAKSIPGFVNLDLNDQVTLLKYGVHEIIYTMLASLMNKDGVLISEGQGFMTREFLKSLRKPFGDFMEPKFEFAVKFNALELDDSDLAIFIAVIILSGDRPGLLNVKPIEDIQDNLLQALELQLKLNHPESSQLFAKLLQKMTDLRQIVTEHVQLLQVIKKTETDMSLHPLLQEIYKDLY
# Chain of Myc proto-oncogene protein (Homo sapiens) (P01106 whole entry, looked up): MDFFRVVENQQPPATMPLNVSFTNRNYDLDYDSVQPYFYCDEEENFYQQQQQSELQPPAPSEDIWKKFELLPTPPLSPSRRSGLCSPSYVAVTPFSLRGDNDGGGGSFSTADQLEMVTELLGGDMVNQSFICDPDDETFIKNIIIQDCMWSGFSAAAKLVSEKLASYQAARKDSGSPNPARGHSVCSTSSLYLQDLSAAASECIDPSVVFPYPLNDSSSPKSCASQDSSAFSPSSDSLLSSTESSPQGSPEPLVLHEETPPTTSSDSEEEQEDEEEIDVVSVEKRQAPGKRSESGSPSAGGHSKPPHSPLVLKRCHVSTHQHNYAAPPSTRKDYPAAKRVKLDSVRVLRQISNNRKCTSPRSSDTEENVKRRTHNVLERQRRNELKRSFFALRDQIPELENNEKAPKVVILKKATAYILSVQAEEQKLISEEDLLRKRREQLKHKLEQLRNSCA
# Chain of Nuclear receptor subfamily 1 group I member 2 (Homo sapiens) (O75469 whole entry, looked up, the tested form may be a part): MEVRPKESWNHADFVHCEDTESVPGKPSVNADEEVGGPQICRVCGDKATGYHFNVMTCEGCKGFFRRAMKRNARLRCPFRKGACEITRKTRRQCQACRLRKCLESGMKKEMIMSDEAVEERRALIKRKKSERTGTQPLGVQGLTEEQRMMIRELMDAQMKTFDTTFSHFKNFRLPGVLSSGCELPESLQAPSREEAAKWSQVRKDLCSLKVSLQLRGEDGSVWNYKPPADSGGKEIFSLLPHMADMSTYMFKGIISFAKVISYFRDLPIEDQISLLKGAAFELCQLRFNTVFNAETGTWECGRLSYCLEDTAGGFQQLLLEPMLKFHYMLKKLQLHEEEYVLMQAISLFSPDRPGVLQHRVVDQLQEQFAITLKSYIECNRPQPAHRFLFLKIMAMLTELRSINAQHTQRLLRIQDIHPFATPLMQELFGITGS
# Chain of human Peroxisome Proliferator-activated Receptor delta (PPARd), PPARD (gene 5467) (Q03181 whole entry, looked up, the tested form may be a part): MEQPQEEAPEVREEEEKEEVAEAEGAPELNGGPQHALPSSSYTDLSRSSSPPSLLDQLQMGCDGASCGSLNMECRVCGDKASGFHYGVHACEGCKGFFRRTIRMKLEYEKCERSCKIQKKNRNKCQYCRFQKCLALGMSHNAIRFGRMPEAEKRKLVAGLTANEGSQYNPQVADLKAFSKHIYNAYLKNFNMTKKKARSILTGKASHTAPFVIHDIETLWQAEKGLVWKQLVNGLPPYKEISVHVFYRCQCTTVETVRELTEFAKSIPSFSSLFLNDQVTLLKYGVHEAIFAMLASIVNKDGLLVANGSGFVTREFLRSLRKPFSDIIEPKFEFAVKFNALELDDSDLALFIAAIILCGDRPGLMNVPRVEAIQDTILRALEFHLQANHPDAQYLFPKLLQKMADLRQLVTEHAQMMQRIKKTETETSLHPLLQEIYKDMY
# Chain of human RAR-related Orphan Receptor beta (RORb), RORB (gene 6096) (Q92753 whole entry, looked up, the tested form may be a part): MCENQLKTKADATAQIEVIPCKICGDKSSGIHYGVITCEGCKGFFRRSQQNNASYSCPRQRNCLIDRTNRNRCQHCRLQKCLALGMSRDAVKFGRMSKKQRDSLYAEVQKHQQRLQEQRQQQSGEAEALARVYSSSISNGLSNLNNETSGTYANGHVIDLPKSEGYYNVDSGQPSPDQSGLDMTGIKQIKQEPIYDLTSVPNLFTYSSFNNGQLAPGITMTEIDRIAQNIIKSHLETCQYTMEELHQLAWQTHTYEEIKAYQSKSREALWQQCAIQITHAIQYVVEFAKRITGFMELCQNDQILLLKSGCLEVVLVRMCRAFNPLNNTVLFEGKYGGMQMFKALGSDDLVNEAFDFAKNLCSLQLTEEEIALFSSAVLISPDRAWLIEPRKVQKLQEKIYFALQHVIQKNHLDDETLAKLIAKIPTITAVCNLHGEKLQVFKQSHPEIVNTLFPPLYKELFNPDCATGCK
# Chain of Retinoic acid receptor alpha (Homo sapiens) (P10276 whole entry, looked up, the tested form may be a part): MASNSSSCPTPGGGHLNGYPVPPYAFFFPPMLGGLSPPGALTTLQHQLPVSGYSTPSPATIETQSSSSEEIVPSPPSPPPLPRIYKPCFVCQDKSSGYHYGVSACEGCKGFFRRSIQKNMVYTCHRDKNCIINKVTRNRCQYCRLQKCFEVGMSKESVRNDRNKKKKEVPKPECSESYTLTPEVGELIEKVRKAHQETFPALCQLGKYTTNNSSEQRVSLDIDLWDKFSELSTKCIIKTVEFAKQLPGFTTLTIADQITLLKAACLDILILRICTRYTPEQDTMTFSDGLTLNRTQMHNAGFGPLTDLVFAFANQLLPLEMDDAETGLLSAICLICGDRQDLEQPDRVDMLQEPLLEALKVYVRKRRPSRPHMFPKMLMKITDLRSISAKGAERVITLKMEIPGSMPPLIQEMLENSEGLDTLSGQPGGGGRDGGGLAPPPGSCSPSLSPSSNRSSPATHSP
smiles,measurement,setting,value
CCOC(=O)COC(=O)c1cc(Oc2ccc(C(F)(F)F)cc2Cl)ccc1[N+](=O)[O-],outcome,[1],inactive
same,outcome,[2],inactive
same,outcome,[3],inactive
same,outcome,[4],inactive
same,outcome,[5],inactive
same,AC50,[6],14.5 µM (active)
same,outcome,[7],inactive
same,AC50,[8],11.1 µM (active)
same,AC50,[9],22.2 µM (active)
same,outcome,[10],inactive
c1ccc(CCc2ccccc2)cc1,outcome,[1],inactive
same,outcome,[2],inactive
same,AC50,[3],149 µM (active)
same,outcome,[4],inactive
same,outcome,[5],inactive
same,AC50,[11],14.5 µM (active)
same,AC50,[12],29.8 µM (active)
same,AC50,[13],30.7 µM (active)
same,outcome,[6],inactive
same,outcome,[7],inactive
same,AC50,[14],30.9 µM (active)
same,AC50,[15],22.7 µM (active)
same,outcome,[8],inactive
same,AC50,[9],31.6 µM (active)
O=C(Nc1ccc([N+](=O)[O-])cc1)Nc1ccc([N+](=O)[O-])cc1 (tested in a mixture with another compound),outcome,[1],inactive
same,outcome,[2],inactive
same,outcome,[16],inactive
same,outcome,[3],inactive
same,outcome,[5],inactive
same,outcome,[6],inactive
same,outcome,[8],inactive
same,outcome,[9],inactive
same,outcome,[10],inactive
CCN(CCN)c1cccc(C)c1,outcome,[1],inactive
same,outcome,[2],inactive
same,outcome,[3],inactive
same,outcome,[4],inactive
same,outcome,[5],inactive
same,outcome,[6],inactive
same,outcome,[17],inactive
same,outcome,[8],inactive
same,outcome,[9],inactive
same,outcome,[10],inactive
CSc1c(Cl)c(Cl)c(Cl)c(Cl)c1Cl,AC50,[1],154 µM (active)
same,AC50,[2],167 µM (active)
same,outcome,[16],inactive
same,AC50,[3],48.4 µM (active)
same,outcome,[5],inactive
same,outcome,[17],inactive
same,AC50,[8],6.23 µM (active)
same,AC50,[9],8.95 µM (active)
same,outcome,[10],inactive
COc1cc(Cl)c(OC)cc1N,outcome,[1],inactive
same,outcome,[2],inactive
same,outcome,[3],inactive
same,outcome,[4],inactive
same,outcome,[11],inactive
same,outcome,[12],inactive
same,outcome,[13],inactive
same,outcome,[6],inactive
same,outcome,[14],inactive
same,outcome,[17],inactive
same,outcome,[18],inactive
same,outcome,[15],inactive
same,outcome,[8],inactive
same,outcome,[9],inactive
same,outcome,[10],inactive
CCCCCCCC/C=C\CCCCCCCC(=O)OCC,outcome,[1],inactive
same,outcome,[2],inactive
same,outcome,[3],inactive
same,outcome,[4],inactive
same,AC50,[6],45.1 µM (active)
same,outcome,[17],inactive
same,AC50,[8],50.5 µM (active)
same,outcome,[9],inactive
same,outcome,[19],inactive
O=C(CC(=O)c1ccccc1)c1ccccc1,AC50,[1],100 µM (active)
same,AC50,[2],100 µM (active)
same,AC50,[3],3.43 µM (active)
same,AC50,[4],59 µM (active)
same,outcome,[5],inactive
same,AC50,[8],3.74 µM (active)
same,AC50,[9],28.2 µM (active)
O=C(O)CCCCCCCCCCCC(=O)O,outcome,[1],inactive
same,outcome,[2],inactive
same,outcome,[3],inactive
same,outcome,[4],inactive
same,outcome,[5],inactive
same,outcome,[6],inactive
same,outcome,[8],inactive
same,outcome,[9],inactive
